Compound activity deposited in PubChem by several laboratories.
An excerpt weighted towards active compounds, which were near 3.5% of everything screened.
SKN-1 block: C. elegans SKN-1 inhibition. hit rate 0.49% among 360,000. C. elegans VP596 Pgst-4::GFP/RFP ratio, acrylamide-induced, 24 h. inhibition, % at 21.8 µM. AID 624304;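 active = interference check ratio from 0.5 to 1.5 plus GFP to RFP signal ratio inhibition reaching or exceeding a fixed threshold, cut at about 30% in these data, passing the limit was not always enough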
CHRM1 antagonist: blocks human M1 muscarinic receptor; P11229; CHO-K1 hM1, Fluo-8 calcium fluorescence, ACh EC80 antagonist; inhibition, % at 3 µM; hit rate 1.3% among 360,000; AID 588852;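 active = percent inhibition above its own plate's cutoff, namely the mean of that plate's compound wells plus 3 SD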;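 also: peak over basal fluorescence ratio during 140 s after agonist addition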
Target sequence (P11229 whole entry, looked up): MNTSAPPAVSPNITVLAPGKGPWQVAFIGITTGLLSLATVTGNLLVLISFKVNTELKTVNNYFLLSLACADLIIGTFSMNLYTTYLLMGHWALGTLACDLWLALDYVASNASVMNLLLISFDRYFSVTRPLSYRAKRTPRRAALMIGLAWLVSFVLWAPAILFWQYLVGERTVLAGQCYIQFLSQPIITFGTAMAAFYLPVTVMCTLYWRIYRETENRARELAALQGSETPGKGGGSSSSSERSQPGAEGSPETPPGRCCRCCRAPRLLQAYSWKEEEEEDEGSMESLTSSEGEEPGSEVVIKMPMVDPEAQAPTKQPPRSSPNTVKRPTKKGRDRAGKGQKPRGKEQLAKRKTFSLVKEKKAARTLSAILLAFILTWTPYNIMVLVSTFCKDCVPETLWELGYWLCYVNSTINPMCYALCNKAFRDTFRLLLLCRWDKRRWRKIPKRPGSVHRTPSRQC
ATG4B inhibitor: inhibitors of human ATG4B cysteine protease | Q9Y4P1 | ATG4B cleavage of LC3-PLA2, NBD-HPC fluorescence, 1 h | inhibition, % at 8.33 µM | hit rate 0.51% among 340,000 | AID 504462; in the data active = inhibition above about 40%
M1 PAM: potentiates human M1 receptor response to acetylcholine | hit rate 0.088% among 360,000 | CHO-K1 hM1, Fluo-8 calcium fluorescence, ACh EC20; 0% = ACh EC20, 100% = maximal ACh | P11229 | AID 588819 | activation, % at 3 µM; in the data active = activation above about 19%, passing the limit was not always enough
M1 ag: activates human CHRM1 receptor. P11229. CHO-K1 hM1, Fluo-8 calcium fluorescence, agonist mode; 0% DMSO, 100% acetylcholine EC100. activation, % at 3 µM. hit rate 0.33% among 360,000. AID 588814;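 active = activation above the run's mean compound activation plus 3 SD, cut at about 16% in these data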;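 also: peak over basal fluorescence ratio within a 140 s kinetic read after compound addition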
Myeloid diff 2: compounds promoting myeloid differentiation; ER-HoxA9 myeloid progenitors, lysozyme-GFP differentiation, flow cytometry; calls only at 10 µM; hit rate 1% among 360,000; AID 624256;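 active = normalized GFP-positive differentiation at or above the plate's own cutoff, the solvent-only control mean plus 3 SD; inconclusive = no clear call, values can overlap the other calls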;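 also: cells exposed to compound for four days before flow analysis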
Each line names hits and unclear results; the compound was inactive in the other large screens.

CC12CC(O)C3C(CCC4=CC(=O)CCC43C)C1CCC2=O (stereo not given)	none
C[CH2][Hg][S]c1ccccc1C(=O)O	SKN-1 block 38, Myeloid diff 2 active
C[C@]12CC[C@H](O)CC1C(=O)CC1C2CC[C@@]2(C)C1CC[C@@H]2O (stereo not given in full)	none
C=CCn1c(O)c(C(CC)=Nc2ccc(N(CC)CC)cc2)c(=O)[nH]c1=O	none
CC1CC(OP(O)(=S)c2ccc(N(C)C)cc2NC(=O)c2cccs2)CC(C)(C)C1 (stereo not given)	none
CCC(C)N1C(=O)NC(=O)C2(Cc3c(ccc4ccccc34)N(C)C2)C1=O (stereo not given)	CHRM1 antagonist 44
CC1=C[C@@H]2c3cccc4[nH]cc(c34)C[C@H]2N(C)C1	Myeloid diff 2 active
CCC(C)C1N=C(c2ccccc2)c2cc(Cl)ccc2N(CC(=O)NCc2ccco2)C1=O (stereo not given)	none
CC(=O)OC1C(O)C(C)OC(OC2C(OC(=O)C3CCC4C(C3)OC3(CC(OC(=O)/C=C/c5ccccc5)C(C)CO3)C43CO3)OC(C)C(O)C2OC(C)=O)C1O (stereo not given)	none (no result: Myeloid diff 2)
Cc1ccccc1-n1c(C)nc2sccc2c1=O	none
O=C(c1cc(F)ccc1F)C1CCCN(CCCc2ccccc2)C1 (stereo not given)	CHRM1 antagonist 36
C[N+](C)(N)CCOC(=O)C(O)(c1ccccc1)C1CCCCC1 (stereo not given)	CHRM1 antagonist 100
CCC(=O)C(CCN1CCOCC1)(c1ccccc1)c1ccccc1	none
CN(C)c1ccc(NC(=O)CN2C(=O)CN=C(c3ccccc3)c3cc(Cl)ccc32)cc1	none
COc1cccc(CNC2CN3CCC2CC3)c1OC (stereo not given)	CHRM1 antagonist 73.1
CC(C)c1ccc(-n2c(O)c(C=NCCN3CCNCC3)c(=O)[nH]c2=S)cc1	Myeloid diff 2 active
Clc1ccc(C[n+]2c(-c3ccccc3)cc(-c3ccccc3)cc2-c2ccccc2)cc1	CHRM1 antagonist 36.2
CCOC(=O)[C@@]1(C#N)[C@@H]2C=CC(C(N)=O)=CN2[C@@H](C(N)=O)[C@@H]1c1cccc(Cl)c1	ATG4B inhibitor 93.8, Myeloid diff 2 active
CN(C)c1ccc(/C=C2/C(=N\O)C3CCN2CC3)cc1	none
CCN1CCN(Cc2cc(Br)cc(OC)c2O)CC1	CHRM1 antagonist 55.6 (no result: Myeloid diff 2)
O=C(COC(=O)Cc1ccccc1)NC(=O)NC1CCCCC1	none
Cc1ccc(/C=C2/Sc3ccc(C(=O)N4CCC5(CC4)OCCO5)cc3NC2=O)cc1	none
O=c1c2ccccc2nc(-c2ccccc2Cl)n1-c1cccc(O)c1	none
O=C(CCCN1CCC2(CC1)C(=O)NCN2c1ccccc1)c1ccc(F)cc1	CHRM1 antagonist 97, M1 ag 109
CCOC(=O)c1ccc2[nH]c(-c3ccc(S(=O)(=O)F)cc3)cc(=O)c2c1	Myeloid diff 2 active
c1ccc2c(CN3CCCCCCC3)c[nH]c2c1	Myeloid diff 2 active
CN1C[C@H](CO)C=C2c3cccc4[nH]cc(c34)C[C@H]21	none
CN1C2CCC1C(C(=O)O)C(OC(=O)c1ccccc1)C2 (stereo not given)	none (no result: Myeloid diff 2)
COC(=O)C1=C(c2ccc(-c3ccccc3)c(F)c2)C[C@@H]2CC[C@H]1N2C(=O)NCc1cccc2ccccc12	none
Cc1cc(-c2ccccc2)cc(-c2ccccc2)[n+]1CCc1ccccc1	CHRM1 antagonist 59.8, Myeloid diff 2 inconclusive
CC[n+]1c(/C=C/N(C)c2ccccc2)sc2ccc(Cl)cc21	CHRM1 antagonist 64
Cc1cccc2c1=NC(=O)/C(=C/c1c(O)[nH]c(=O)[nH]c1=O)C=2	none
CC1C(c2cccs2)=[N+]([O-])C(C)(C(=O)c2cccs2)N1O (stereo not given)	none
CCN(CC)CCN=C(C)c1c(O)n(-c2ccccc2OC)c(=O)[nH]c1=O	none
CC(=O)OC[C@]12CCC(C)=C[C@H]1O[C@@H]1[C@H](O)[C@@H](OC(C)=O)[C@@]2(C)[C@]12CO2	Myeloid diff 2 active
C#C[C@]1(O)[C@H](O)CC2C3CC[C@H]4C[C@@H](O)CC[C@]4(C)C3CC[C@@]21C (stereo not given in full)	Myeloid diff 2 active (no result: ATG4B inhibitor)
CC(C)CCn1c(N)c(C(=O)OCC2CCCO2)c2nc3ccccc3nc21 (stereo not given)	Myeloid diff 2 active
CN1CCC2(CC1)N=C(c1ccc(F)cc1)C(=S)N2	CHRM1 antagonist 26.1
O=C(c1cc(F)ccc1F)C1CCCN(Cc2cccc(Cl)c2)C1 (stereo not given)	none
CCCCn1nnnc1C(C1CC1)N1CCC2(CC1)C(=O)NCN2c1ccccc1 (stereo not given)	none (no result: ATG4B inhibitor)
C[C@@H]1CN([C@H](C)CO)C(=O)CCCn2nncc2CO[C@@H]1CN(C)C(=O)Oc1ccc2ccccc2c1	none (no result: ATG4B inhibitor)
O=C(Nc1cccc(Br)c1)c1c(O)c2c(n(Cc3ccccc3)c1=O)CCCC2	Myeloid diff 2 active
O=[N+]([O-])c1ccc(N2CCCC2)c2ccncc12	SKN-1 block 35.4
CC(C)S(=O)(=O)N1Cc2ccccc2-n2nncc2C1	CHRM1 antagonist 46.5 (no result: ATG4B inhibitor)
COc1ccc(-n2c(/C=C/c3ccc(O)cc3)nc3ccccc3c2=O)cc1	none
c1ccc(-c2nnc(C3CC(c4cccnc4)=NO3)o2)cc1 (stereo not given)	none
CCCCn1c(N)c(C(=O)OCC2CCCO2)c2nc3ccccc3nc21 (stereo not given)	none
CC(C)(C)NC(=O)C1CC2CCCCC2CN1 (stereo not given)	none (no result: Myeloid diff 2)
CCCCC12CNCC(C)(CNC1)C2=O	none
CCOC(=O)c1cccc([P+](=O)O)c1	none
CC[n+]1c(/C=C/C=C/c2ccc(N(C)C)cc2)sc2ccccc21	CHRM1 antagonist 69, Myeloid diff 2 inconclusive
CN1C2CCC1CC(OC(=O)c1cccc(O)c1)C2 (stereo not given)	CHRM1 antagonist 59
CCOC(=O)C1=C(N)OC2=C(C(=O)CC(C)(C)C2)C12C(=O)Nc1ccccc12 (stereo not given)	none
CN(C)c1ccc(NC(=O)CN2C(=O)CN=C(c3ccccc3)c3ccccc32)cc1	Myeloid diff 2 active
Cc1ccc(C)c(NP(=O)(Oc2ccccc2)Oc2ccccc2)c1	CHRM1 antagonist 36
COc1cc(/C=C/C(=O)c2c(O)n(CCc3ccccc3)c(=O)[nH]c2=O)ccc1O	Myeloid diff 2 active
CCCCn1c(=O)c(C(=O)Nc2ccccc2C)c(O)c2ccccc21	none
O=c1[nH]c(=S)n(-c2ccccc2)c(O)c1/C=N/N1CCCCC1c1cccnc1 (stereo not given)	SKN-1 block 41.2
